PKM2 activator: qHTS Assay for Activators of Human Muscle isoform 2 Pyruvate Kinase | Pyruvate kinase PKM (Homo sapiens), P14618 | purified PKM2, Kinase-Glo ATP luminescence, activation; response scale: 0% is enzyme alone, no compound | Potency, µM (top dose mostly 57.5 µM), inactives show at the highest dose activation, hits mostly activators | 0.34% of 260,000 active | AID 1631, 2009; note: nearly all actives have a fitted effect of over 55% in size
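Kinase-Glo luminescence reports ATP generated from ADP (0.1 mM) and PEP (0.5 mM) by purified hPK-M2 after 1 h at room temperature, pH 7.2 imidazole buffer; intermediate enzyme activity allows detecting inhibitors and activators.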
RECQ1 inh-1: qHTS Assay for Inhibitors of RecQ-Like Dna Helicase 1 (RECQ1); ATP-dependent DNA helicase Q1 (Homo sapiens), P46063; RECQ1 DNA unwinding, red fluorescence kinetic read; Potency, µM (doses to about 57.3 µM), without a hit: at the top dose activity, negative = inhibition, hits mostly inhibitors; 0.54% of 240,000 active;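 note: plate controls were vehicle for no effect and no enzyme for full effect; nearly all actives have a fitted effect of over 30% in size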
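50 nM RECQ1T1 preincubated 15 min with compound in Tris pH 8.0 buffer with MgCl2, DTT, Tween-20 and 2.5 ug/ml poly(dI-dC); started with 200 nM TAMRA/BHQ-2 forked duplex and 2 mM ATP. Unwinding read as fluorescence (525/598 nm), two reads 2 h apart.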
BLM inh-1: qHTS Assay for Inhibitors of Bloom's syndrome helicase (BLM); RecQ-like DNA helicase BLM (Homo sapiens), P54132; recombinant BLM DNA unwinding, fluorescence dequenching; Potency, µM (series often up to 56.1 µM), for inactives: at the highest dose activity change, negative = inhibition, most hits filed as inhibitors; 0.2% of 350,000 active;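 note: plate controls were vehicle for no effect and no enzyme for full effect; nearly all actives have a fitted effect of over 35% in size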
APE1 inh-1: qHTS Assay for Inhibitors of the Human Apurinic/apyrimidinic Endonuclease 1 (APE1); DNA repair nuclease/redox regulator APEX1 (Homo sapiens), P27695; recombinant APE1, TAMRA/BHQ-2 abasic DNA cleavage fluorescence; Potency, µM (top dose mostly 65.8 µM), for the others: at the highest dose activity change, negative = inhibition, usual class: inhibitors; 0.35% of 350,000 active; AID 2517, 2012;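 note: plate controls were vehicle for no effect and reference inhibitor for full effect; nearly all actives have a fitted effect of over 55% in size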
Target sequence (P27695 whole entry, looked up): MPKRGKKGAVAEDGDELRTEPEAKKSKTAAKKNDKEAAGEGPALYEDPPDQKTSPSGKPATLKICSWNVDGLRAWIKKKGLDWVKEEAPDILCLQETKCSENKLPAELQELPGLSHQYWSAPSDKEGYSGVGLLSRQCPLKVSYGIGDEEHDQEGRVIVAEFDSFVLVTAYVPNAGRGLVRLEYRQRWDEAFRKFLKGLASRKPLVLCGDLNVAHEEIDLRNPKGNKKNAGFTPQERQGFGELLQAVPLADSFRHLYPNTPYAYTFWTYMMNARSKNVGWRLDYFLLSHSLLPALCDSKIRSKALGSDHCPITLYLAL
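Endonuclease cleavage of a quenched abasic-site DNA duplex (50 nM) by APE1 (0.75 nM) was tracked by TAMRA dequenching. Compounds were preincubated with enzyme 15 min at room temperature; data normalized to buffer-only and DMSO wells plus NSC13755 control.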
JMJD2E inh: qHTS Assay for Inhibitors of Human Jumonji Domain Containing 2E (JMJD2E). Lysine-specific demethylase 4E (Homo sapiens), B2RXH2. JMJD2E catalytic domain, FDH-coupled NADH fluorescence (FDH is formaldehyde dehydrogenase). Potency, µM (doses to about 57.1 µM), without a hit: top-dose activity change, negative = inhibition, most hits filed as inhibitors. 1.6% of 230,000 active; active = well fitted inhibition curve with a large enough effect, not every such curve was filed as active; inconclusive = small, poorly fitted or top-dose-only effect, or another doubt; inactive = no such curve, though single readings can be large or run the other way;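 note: 0% = wells with enzyme and -100% = buffer wells without enzyme; nearly all actives have a fitted effect of over 50% in size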
Target sequence (B2RXH2 1-337 limits assumed): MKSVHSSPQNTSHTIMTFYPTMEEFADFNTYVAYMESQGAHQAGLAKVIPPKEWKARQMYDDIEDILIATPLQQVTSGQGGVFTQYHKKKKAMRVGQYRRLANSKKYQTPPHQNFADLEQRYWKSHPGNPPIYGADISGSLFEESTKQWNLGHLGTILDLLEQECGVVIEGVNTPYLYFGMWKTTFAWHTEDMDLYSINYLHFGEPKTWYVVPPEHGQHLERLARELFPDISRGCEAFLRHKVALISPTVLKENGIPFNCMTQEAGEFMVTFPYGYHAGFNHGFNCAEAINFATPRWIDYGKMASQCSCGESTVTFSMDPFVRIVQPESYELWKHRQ
DNA dye displace: Counterscreen for APE1 Inhibitors: Fluorescent Dye Displacement Assay | shares compounds with APE1 inh-1 | DNA fluorescent dye displacement counterscreen, fluorescence | Potency, µM (highest dose often 28.5 µM), for inactives: at the highest dose activity change, negative = inhibition, usual class: inhibitors | 7% of 480 active | AID 2564, 2010;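 note: loss of thiazole orange fluorescence as the dye is displaced from duplex DNA; 0% = ThO with dsDNA and no compound and -100% = ThO without dsDNA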
EndoIV counter: Counterscreen for APE1 Inhibitors: qHTS Assay for Inhibitors of Endonuclease IV. Potency, µM (series often up to 27.1 µM), without a hit: at the highest dose activity change, negative = inhibition, actives largely listed as inhibitors. E. coli Endo IV, fluorogenic AP-site DNA cleavage. AID 2565, 2010. shares compounds with APE1 inh-1. 4% of 560 active;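 note: plate controls were uninhibited enzyme wells for no effect and no enzyme buffer wells for full effect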
APE1 inh-2: Confirmation qHTS Assay for Inhibitors of the Human Apurinic/apyrimidinic Endonuclease 1 (APE1) | shares compounds with APE1 inh-1 | purified APE1, fluorogenic abasic-site DNA cleavage | Potency, µM (titrated, usually from 57.1 µM), inactives show at the top dose activity change, negative = inhibition, usual class: inhibitors | 44% of 750 active | AID 2572, 2010; note: nearly all actives have a fitted effect of over 30% in size
APE1 FP: qHTS FP-Based Assay for Inhibitors of the Human Apurinic/apyrimidinic Endonuclease 1 (APE1); shares compounds with APE1 inh-1; APE1 binding to TAMRA-labelled double-stranded DNA, fluorescence polarization displacement; Potency, µM (highest dose often 28.5 µM), inactives show at the top dose activity, negative = inhibition, usual class: inhibitors; 7% of 480 active; AID 2573, 2010
BLM inh-2: qHTS Confirmation Assay for Inhibitors of Bloom's syndrome helicase (BLM) | Potency, µM, for the others: max response, negative = inhibition, actives largely listed as inhibitors | AID 2585, 2010 | 40% of 220 active | shares compounds with BLM inh-1 | BLM DNA unwinding, fluorescence quenching, biochemical;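 note: strand separation dequenches TAMRA so unwinding raises red fluorescence; series mostly up to about 69 µM; nearly all actives have a fitted effect of over 45% in size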
RECQ1 conf: Confirmation qHTS Assay for Inhibitors of RecQ-Like Dna Helicase 1 (RECQ1); RECQ1 helicase DNA unwinding, fluorescence; Potency, µM (top dose mostly 229 µM), for inactives: top-dose activity change, negative = inhibition, hits mostly inhibitors; shares compounds with RECQ1 inh-1; 28% of 610 active; AID 2708, 2010; note: nearly all actives have a fitted effect of over 45% in size
RECQ1 ADP FP: Counterscreen for RECQ1 Inhibitors: ADP Fluorescence Polarization Displacement Assay; ADP fluorescence polarization displacement counterscreen; 27% of 530 active; shares compounds with RECQ1 inh-1; AID 2711, 2010; Potency, µM (highest dose often 228 µM), without a hit: top-dose activity change, negative = inhibition, hits mostly inhibitors; note: nearly all actives have a fitted effect of over 45% in size
RECQ1 inh-2: Confirmation qHTS Assay for Inhibitors of RecQ-Like Dna Helicase 1 (RECQ1) - Round 2 Cherry Picks; shares compounds with RECQ1 inh-1; recombinant RECQ1 DNA unwinding, red fluorescence; Potency, µM (top dose mostly 119 µM), inactives show at the highest dose activity, negative = inhibition, actives largely listed as inhibitors; 15% of 1,100 active; AID 504841, 2011; note: nearly all actives have a fitted effect of over 50% in size
* hit, by the source's call; ! = not active in a repeat; [ ] = remark or other dose. This is one part of a sample in which hits are shown more often than they occur. Unless noted, calls come from the whole dose curve; as a rule, active = well fitted curve in the direction sought with a large enough effect; inconclusive = small, poorly fitted or top-dose-only effect, or another doubt; inactive = no such curve, though single readings can be large; an effect the other way counts as inactive or inconclusive. Unless noted, % is set by controls: 0 for no effect and ±100 for the full control effect; potency is the fitted concentration of half-maximal effect.

How did N#C/C=C(/N)c1ccc(Br)cc1 do in these assays?
PKM2 activator: -3%; RECQ1 inh-1: inconclusive; BLM inh-1: -2%; APE1 inh-1: -5%; JMJD2E inh: -10%; RECQ1 inh-2: 7%

What do the screens show for `COc1cc(C2CC(=O)N3CN(Cc4ccco4)CSC3=C2C#N)ccc1OCc1ccccc1` (stereo not drawn)?
PKM2 activator: 3%; RECQ1 inh-1: inconclusive; BLM inh-1: -23%; APE1 inh-1: 7%; JMJD2E inh: inconclusive; RECQ1 inh-2: -7%

Results for CSc1ccc(/C=C(/Sc2nnc(-c3ccccc3)o2)C(=O)O)cc1 ?
PKM2 activator: -3%; RECQ1 inh-1: 4%; BLM inh-1: -1%; APE1 inh-1: -4%; JMJD2E inh: inconclusive; RECQ1 conf: -4%; RECQ1 ADP FP: -5%

What do the screens show for `COc1cccc2c1C(=O)c1c(O)c3c(c(O)c1C2=O)C[C@@](O)(C(C)=O)C[C@@H]3O[C@H]1C[C@H](N)[C@H](O)[C@H](C)O1`?
PKM2 activator: -1%; RECQ1 inh-1: 28µM*!; BLM inh-1: 28µM*; APE1 inh-1: 25µM*!; JMJD2E inh: 35µM*!; DNA dye displace: inactive; APE1 inh-2: 10µM*; APE1 FP: 2µM*; BLM inh-2: 36µM*; RECQ1 ADP FP: 0.63µM*

Results for O=C(O)c1cc(O)c2c(c1)[C@H]([C@H]1c3cc(C(=O)O)cc(O)c3C(=O)c3c(O[C@@H]4OC(CO)C(O)C(O)C4O)cccc31)c1cccc(O[C@@H]3OC(CO)C(O)C(O)C3O)c1C2=O (stereo partly drawn) ?
RECQ1 inh-1: 2µM*; BLM inh-1: 3.2µM*; JMJD2E inh: 11µM*; EndoIV counter: -30%[57.1 µM]; APE1 inh-2: 0.71µM*; RECQ1 conf: 2.8µM*; RECQ1 ADP FP: 7.1µM*

What do the screens show for `CC1=NN(c2ccc(Cl)c(C(=O)O)c2)C(=O)/C1=C\c1ccc(-c2ccc(C(=O)O)cc2)o1`?
PKM2 activator: 13%; RECQ1 inh-1: inconclusive; BLM inh-1: -4%; APE1 inh-1: 25µM*; JMJD2E inh: inconclusive; DNA dye displace: inconclusive; EndoIV counter: 10%; APE1 inh-2: 13µM*; APE1 FP: 1%; RECQ1 inh-2: inconclusive

Results for CC(=O)[C@]1(O)Cc2c(O)c3c(c(O)c2[C@@H](O[C@H]2C[C@H](N)[C@H](O)[C@H](C)O2)C1)C(=O)c1c(O)cccc1C3=O ?
RECQ1 inh-1: 28µM*; BLM inh-1: 28µM*; APE1 inh-1: 25µM*; DNA dye displace: inactive; APE1 inh-2: 7.9µM*; APE1 FP: 1.4µM*; RECQ1 conf: 100µM*; RECQ1 ADP FP: 0.89µM*

How did Cc1nn(CC(=O)NC2C(=O)N3C(C(=O)O)=C(CSc4nnnn4C)CSC23)cc1Br (stereo not drawn) do in these assays?
PKM2 activator: 4%; RECQ1 inh-1: -8%; BLM inh-1: 4%; APE1 inh-1: inconclusive; JMJD2E inh: -7%; RECQ1 conf: 1%; RECQ1 ADP FP: inconclusive

How did COc1ccc(Nc2nnc(-c3ccc(O)cc3)c3ccccc23)cc1C(N)=O do in these assays?
PKM2 activator: 2%; RECQ1 inh-1: inconclusive; BLM inh-1: -11%; APE1 inh-1: 1%; JMJD2E inh: -4%; RECQ1 inh-2: -13%

Results for CC(=O)[C@]1(O)Cc2c(O)c3c(c(O)c2[C@@H](O[C@H]2C[C@H](N)[C@H](O)[C@H](C)O2)C1)C(=O)c1ccccc1C3=O ?
RECQ1 inh-1: 28µM*; BLM inh-1: -56%; APE1 inh-1: 20µM*; JMJD2E inh: inconclusive; DNA dye displace: inactive; EndoIV counter: inactive; APE1 inh-2: 16µM*; APE1 FP: 2.8µM*; BLM inh-2: -72%; RECQ1 conf: 35µM*; RECQ1 ADP FP: 0.56µM*

Results for N=C1/C(=C\c2ccc(-c3cccc(C(=O)O)c3)o2)C(=O)N=C2SC=C(c3ccccc3)N12 ?
PKM2 activator: 4%; RECQ1 inh-1: inconclusive; BLM inh-1: -24%; APE1 inh-1: 40µM*; JMJD2E inh: inconclusive; APE1 inh-2: 40µM*; RECQ1 inh-2: inconclusive
